DT40 TDP1 CPT = DT40-hTDP1 cell growth loss with CPT; actives 12% (n = 420,000); chicken DT40 Tdp1-/-;hTDP1 cells + 20 nM CPT, ATP luminescence, 48 h; Potency, µM (highest dose often 46.2 µM), without a hit: top-dose activity change, negative = growth inhibition, usual class: inhibitors; AID 686979; further: on the % scale 0 is the no-effect control and ±100 the full control effect; nearly all actives have a fitted effect of over 55% in size
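Chicken DT40 Tdp1-/- cells stably complemented with human TDP1 were seeded at 400 cells/well in medium containing 20 nM camptothecin, exposed to pin-transferred compounds, and grown at 37 °C for at least 48 hr. Viability was read as ATP luminescence.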
ATXN2 expr inh = inhibitors of ATXN2 expression. HEK-293 ATXN2-luciferase reporter, luminescence, 24 h. Potency, µM (top dose mostly 57 µM), without a hit: at the top dose activity change, negative = inhibition, usual class: inhibitors. actives 0.72% (n = 360,000). AID 1745845; further: on the % scale 0 is the no-effect control and ±100 the full control effect; nearly all actives have a fitted effect of over 55% in size
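qHTS (up to 57 uM final) was run with 24 h compound exposure of reporter cells at 37 °C. Each well was multiplexed: SteadyGlo luminescence measured ATXN2-luciferase expression after a fluorogenic Gly-Phe-AFC viability readout (25 uM final).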
DT40 TDP1 no CPT = qHTS for Inhibitors of human tyrosyl-DNA phosphodiesterase 1 (TDP1): qHTS in cells in absence of CPT. actives 15% (n = 420,000). AID 686978, 2013. DT40 Tdp1-/- hTDP1 cells, no CPT, ATP luminescence, 48 h. Potency, µM (top dose mostly 46.2 µM), without a hit: at the top dose activity change, negative = growth inhibition, usual class: inhibitors; further: on the % scale 0 is the no-effect control and ±100 the full control effect; nearly all actives have a fitted effect of over 55% in size
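Camptothecin absent (DMSO only). Human TDP1-complemented DT40 knockout cells, 400 cells/well, 37 °C for minimum 48 hr; ATP measured via CellTiter-Glo, 30 min dark incubation, luminescence.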
HepG2 viability = kills HepG2 cells in TGF-b inhibitor counter-screen | HepG2 CAGA-GFP viability, ATP luminescence, 18 h | Potency, µM (doses to about 46.1 µM), for the others: top-dose activity change, negative = cytotoxicity, most hits filed as cytotoxic | actives 0.76% (n = 410,000) | AID 588856
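HepG2 CAGA-GFP cells (1000/well, DMEM with 1% FBS) received compound, then TGF-beta at 500 pg/mL final, and were incubated 18 hours at 37 degrees C. Viability was read by CellTiter-Glo luminescence. Media-only wells were set as complete cell-killing and DMSO as no toxicity.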
TGFb inhibitor = blocks TGF-b signaling; actives 1.2% (n = 410,000); AID 588855; Potency, µM (highest dose often 46.1 µM), for inactives: at the top dose activity, negative = inhibition, most hits filed as inhibitors; HepG2 CAGA-GFP TGF-b/SMAD3 reporter, GFP fluorescence, 18 h; TGF-beta stimulated, 500 pg/mL final; further: on the % scale 0 is the no-effect control and ±100 the full control effect; nearly all actives have a fitted effect of over 65% in size
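Inhibition was scored as loss of TGF-beta-induced (500 pg/mL final, 18 hours, 37 degrees C) GFP in HEPG2 cells carrying a CAGA-GFP reporter, in DMEM with 1% FBS. Well GFP was summed per cell; Activity was normalised to unstimulated and stimulated DMSO wells, then concentration-response fitting.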
S2 tox = reduces viability in counter-screen for ATXN expression inhibitors; AID 651635; Potency, µM (doses to about 56.7 µM), usual class: cytotoxic; actives 0.49% (n = 400,000); S2 cells (HEK-293 line with an ATXN2-luciferase reporter) viability, CellTiter-Fluor protease fluorescence, 24 h; further: nearly all actives have a fitted effect of over 40% in size
* marks the source's active call; other numbers are inactive results; i = inactive; ? = inconclusive; / = no result given; ! = a repeat was not active. Hits are enriched below; roughly 17% of the tested compounds scored in any of these assays. The call rests on the fitted dose curve; in most records, active means well fitted curve in the direction sought with a large enough effect; inconclusive means small, poorly fitted or top-dose-only effect, or another doubt; inactive means no such curve, though single readings can be large; an effect the other way counts as inactive or inconclusive. Potency means the concentration at half of the fitted maximal effect.

SMILES	DT40 TDP1 CPT	ATXN2 expr inh	DT40 TDP1 no CPT	HepG2 viability	TGFb inhibitor	S2 tox
Fc1ccc(Oc2ncccn2)c(F)c1	1%	21%	-1%	0%	5%	i
CCn1c(SCC(=O)NCc2ccccc2)nc2c(c1=O)SC(C)C2 (configuration not stated)	6%	-3%	-24%	-29%	-21%	i
COc1ccc(OC)c(S(=O)(=O)N2CCC(C(=O)Nc3cccc(C(F)(F)F)c3)CC2)c1	18µM*	?	15µM*	-17%	3%	?
COC(=O)C1=C(C(=O)OC)C(C(=O)OC)C(C(=O)OC)C(C(=O)OC)(C(=O)OC)C(C(=O)OC)=C1C(=O)OC (configuration not stated)	2.6µM*	?	2.6µM*	-41%	-28%	34µM*
COCCOC(=O)C1=C(C)NC2=C(C(=O)CC(c3ccccc3OC)C2)C1c1cccc(O)c1 (configuration not stated)	/	85%	/	/	/	/
Cc1cccc(NC(=O)N2CC=C(c3c[nH]c4ccccc34)CC2)c1C	16µM*	/	23µM*	-58%	38%	/
CCCCSCCCNC(=O)c1c[nH]c2ccc(S(=O)(=O)Nc3cccc(OC)c3)cc2c1=O	21µM*	/	21µM*	-21%	-22%	/
CC(=O)Nc1ccc(C(=O)COC(=O)CN2C(=O)NC3(CCCCC3C)C2=O)cc1 (configuration not stated)	3%	0%	24%	-33%	-5%	i
Cc1cccc(C)c1NC(=O)COc1ccc2c(C)c(Cc3ccccc3)c(=O)oc2c1	?	-6%	12µM*	-8%	6%	i
COc1ccccc1OCCNC(=O)c1ccccc1C	-15%	4%	-8%	-4%	-11%	i
CCOC(=O)C1CCN(c2c(Nc3ccc(C)c(C)c3)c(=O)c2=O)CC1	?	-4%	-22%	0%	8%	i
Cc1cccc(CS(=O)(=O)c2ncc(Cl)c(C(=O)NCc3ccccc3)n2)c1	3.3µM*	/	2.6µM*	3.5µM*!	3.2µM*	/
O=C(CCCc1nc(-c2ccccc2)no1)Nc1cccnc1	?	-8%	?	-13%	17%	i
CC(=O)Nc1cc(-c2ccccc2)cn2c(-c3ccc(F)cc3)cnc12	?	0%	?	-1%	24%	?
Cc1cccc(NC(=O)c2sc3nc4c(cc3c2N)CN(C(C)C)CC4)c1	21µM*	?	?	-23%	-28%	?
COc1cccc(C2=NNC(=NCc3ccccc3)SC2)c1	?	6%	?	1%	?	i
Cc1nc2ncnn2c(N2CCCC(C(=O)Nc3ccc4c(c3)CCC4)C2)c1C (configuration not stated)	21µM*	?	23µM*	-34%	-16%	i
CCCN(CC(=O)Nc1ccc(F)c(F)c1F)C(=O)Cn1c(=O)cnc2ccccc21	-8%	-6%	2%	-2%	-1%	i
CCc1cnc2c(c1SCc1c(F)cccc1Cl)c(=O)n(C)c(=O)n2C	15µM*	10%	26µM*	-1%	-20%	i
Cc1cc(C)c(C(=O)COC(=O)C2CCN(c3ccc(C(F)(F)F)cn3)CC2)cc1C	?	5%	?	-17%	-2%	i
Cc1cccc(Cc2c(C)nc3nc(SCC(=O)NC4CCCCC4)nn3c2C)c1	-29%	1%	-4%	-27%	?	i
COc1ccccc1CNC(=O)CCC(=O)N1Cc2ccccc2Oc2ncccc21	?	7%	-23%	-7%	-5%	i

Bioassay records: PubChem BioAssay, National Center for Advancing Translational Sciences (NCATS)
